High-throughput results deposited in PubChem by National Center for Advancing Translational Sciences (NCATS).
Only some compounds are listed: those with a hit (about 2.7% of all), similar ones and a draw of the others.
Tau fibril FP: tau fibrillization inhibition (FP); P10636; K18 P301L tau heparin fibrillization, Alexa594 FP, 6 h; Potency, µM (highest dose often 57.7 µM), for the others: at the top dose activity, negative = inhibition, usual class: inhibitors; 0.39% of 280,000 active; also: potency is read from the fitted curve at half-maximal effect; nearly all actives have a fitted effect of over 55% in size
Target sequence (P10636 561-689 P618L limits assumed): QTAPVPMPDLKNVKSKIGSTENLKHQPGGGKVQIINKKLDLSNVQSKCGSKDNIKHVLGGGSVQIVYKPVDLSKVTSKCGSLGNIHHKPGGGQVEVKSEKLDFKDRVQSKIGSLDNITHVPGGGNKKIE
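K18 P301L tau (15 uM unlabeled/0.24 uM Alexa 594-labeled, final) + compound + heparin 20 uM final; 100 mM NaOAc pH 7; 6 hr 37 C; ThT 30 uM final added, 1 hr RT; FP ex 555/em 632 nm.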
FBPA coupling cs: inhibits coupling enzyme system, counter-screen for aldolase hits. coupling enzyme system counterscreen, AmpLite Red fluorescence. 0.67% of 290,000 active. AID 2472. activity change, negative = inhibition, % at 58.2 µM, hits read low; in the data active = activity change below about -30%
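Coupling enzymes only (glyceraldehyde-3-phosphate) + compound, at 57.5 uM final, 10 min RT; add substrate/coupling/AmpLite Red mix, 20 min RT; fluorescence ex 525/em 598 nm. Actives flag coupling-system interference.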
Tau ThT inhib: tau fibrillization inhibition (ThT binding) | Potency, µM (titrated, usually from 57.4 µM), inactives show top-dose activity, negative = inhibition, most hits filed as inhibitors | 2.1% of 270,000 active | AID 1460 | P10636 | recombinant tau K18 P301L, heparin-induced fibrillization, ThT fluorescence; also: potency is read from the fitted curve at half-maximal effect; nearly all actives have a fitted effect of over 55% in size
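In this qHTS, human K18 P301L tau is incubated with compound and heparin for 6 hr at 37 C, and Thioflavin T fluorescence then reports fibril load.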
Tau fluor cs: counter-screen for tau fibril formation inhibitors; tau K18 P301L Alexa594 fluorescence, heparin fibrillization; Potency, µM (doses to about 57.7 µM), inactives show at the top dose activity change, negative = decrease; 0.93% of 280,000 active; AID 1463; also: potency is read from the fitted curve at half-maximal effect; nearly all actives have a fitted effect of over 55% in size
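Human tau K18 P301L (15 uM unlabeled, 0.24 uM Alexa 594-labeled) in 100 mM sodium acetate pH 7 with 20 uM heparin, 6 hr at 37 C. ThT 30 uM added, 1 hr ambient; Alexa 594 FP and total fluorescence read at 555/632 nm.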
The depositor's hits bear a star; u = inconclusive; x = not tested or not shown; [ ] = remark or other dose. Unless noted, calls follow the shape of the dose curve; as a rule, active = well fitted curve in the direction sought with a large enough effect; inconclusive = small, poorly fitted or top-dose-only effect, or another doubt; inactive = no such curve, though single readings can be large; an effect the other way counts as inactive or inconclusive. % is scaled to controls: 0 for no effect and ±100 for the full control effect.

SMILES | Tau fibril FP | FBPA coupling cs | Tau ThT inhib | Tau fluor cs
C=C(C(C)=O)C(O)c1ccccc1 (configuration not stated) | 8% | 3 | -12% | 3%
Cc1ccc2[nH]c(=O)c(C(c3nnnn3Cc3ccccc3)N3CCc4ccccc43)cc2c1 (configuration not stated) | u | -33* | 20µM* | u
Cc1ccc(S(=O)(=O)N2CCCCC2C(=O)N2CCN(C)CC2)cc1 (configuration not stated) | u | 5 | 16µM* | -21%
COCCNC(=O)[C@H](C)/C=C/C(NC(=O)OCc1ccccc1)c1ccc(C(=O)OC)cc1 (some centres not stated) | 1% | 0 | -5% | -7%
Cc1cc(C)n(-c2nc(N(c3ccccc3)c3ccccc3)nc(-n3nc(C)cc3C)n2)n1 | u | 1 | 20µM* | 3%
CCc1cccc(NC(=O)Cn2nc3c4cc(F)ccc4n(Cc4cccc(C)c4)cc-3c2=O)c1 | -11% | x | u | -6%
COc1ccc(C2Sc3ccccc3N(CCN(C)C)C(=O)[C@@H]2OC(C)=O)cc1 (some centres not stated) | -10% | x | -5% | -5%
O=C(Nc1cccc2ccccc12)N1CC=C(c2ccccc2)CC1 | -8% | -1 | -21% | -15%
CCOC(=O)C1CCCN(c2c(C(=O)c3ccc(C)cc3)cnc3ccc(OCC)cc23)C1 (configuration not stated) | -12% | x | -17% | -17%
O=C(Nc1ccncc1)Nc1cccc(C(F)(F)F)c1 | x | 1 | x | x
CCOc1cc(/C=N\Nc2ccc([N+](=O)[O-])cc2)ccc1OCC(=O)Nc1ccc(C)c(C)c1 | 12% | -1 | 2.2µM* | u
CCOC(=O)c1c(S(=O)(=O)NCC(=O)Nc2cccc(SC)c2)c(C)n(C)c1C | -6% | x | -10% | u
O=C1Nc2ccc(Cl)cc2C12Nc1ccccc1-c1nnc(SCc3ccccc3F)nc1O2 (configuration not stated) | -4% | -9 | -3% | -9%
Cc1ccc(C(=O)Oc2cccnc2)cc1[N+](=O)[O-] | 6% | -3 | u | -30%
Cc1ccc(N2CCN(C(=O)c3c(C)oc4ncnc(N5CCCCC5)c34)CC2)c(C)c1 | 0% | x | -15% | -5%
CCOC(=O)C1(Cc2cccc(Cl)c2)CCCN(C(=O)c2cnn(CC)c2)C1 (configuration not stated) | x | 2 | x | x
O=C1C(Cl)=C(NCc2cccnc2)C(=O)c2ccccc21 | x | 13 | x | x
Cc1cc(C)n(-c2nc3ccccc3nc2Nc2ccc(N(C)C)cc2)n1 | u | x | u | 18µM*[quencher]
CC1CCCCN1S(=O)(=O)c1ccc(C(=O)Nc2ccccc2-c2nc3ccccc3[nH]2)cc1 (configuration not stated) | 14µM* | -3 | 16% | u
O=c1cc(-c2ccccc2)oc2cc(O)c(O)c(O)c12 | 28µM* | -45* | 25µM* | u
Cc1cc(NC(=O)c2ccc3c(c2)N(Cc2cccc(Cl)c2)C(=O)c2ccccc2S3(=O)=O)ccc1Br | u | x | 6% | -15%
Nc1ccc(-c2nc3ccc([N+](=O)[O-])cc3[nH]2)cc1 | 14% | 0 | 13µM* | u
c1ccc(N/N=C(\Cc2nc3ccccc3[nH]2)c2ccccc2)cc1 | 1% | 0 | u | 16µM*[quencher]
CC(C)COc1ccc(C(=O)Nc2cccc(-c3nc4ccccc4[nH]3)c2)cc1 | 20µM* | x | u | 7.9µM*[quencher]
COc1ccc(C(=O)CSC#N)cc1OC | u | 1 | 16µM* | -9%
SMILES | Tau fibril FP | FBPA coupling cs | Tau ThT inhib | Tau fluor cs
COc1ccc(-c2nn(C)c3sc(C(=O)Nc4cc(OC)c(OC)c(OC)c4)cc23)cc1OC | u | x | u | 2.5µM*[quencher]
Brc1ccc(C2Nc3cccc4cccc(c34)N2)s1 | u | -5 | 13µM* | u
COc1ccc(C)cc1NC(=O)CC1NCCNC1=O (configuration not stated) | -1% | x | 3% | 2%
C/C(=N\NC(=O)c1ccccc1F)c1ccc2c(c1)Nc1ccccc1S2 | u | 3 | 2µM* | 3.5µM*[quencher]
COc1ccc(Cl)cc1NC(=O)CCCS(=O)(=O)c1nc(-c2ccc(OC)c(OC)c2)cc(C(F)(F)F)n1 | -6% | x | -10% | -19%
Cc1[nH]c2ccccc2c1N=Nc1cccc(C(=O)O)c1 | 12% | 7 | 7.9µM* | -23%
CN(C)c1cccc2c1c(NC(=O)Nc1ccc(Cl)cc1Cl)nn2C | 2% | -23 | u | u
COc1cccc(C(c2sc3nc(-c4ccco4)nn3c2O)N2CCN(C)CC2)c1 (configuration not stated) | -8% | x | 0% | 0%
CCOC(=O)N1CCC(=NNc2ccc(S(N)(=O)=O)cc2[N+](=O)[O-])CC1 | 2% | -5 | 5µM* | -8%
CCN1CCN(Cc2ccc(NC(=O)c3cc(NC(=O)C(=O)c4c[nH]c5ccccc45)cc(OC)c3)cc2C(F)(F)F)CC1 | 14µM* | 4 | -14% | u
CCc1cccc(NC(=O)c2cc3c(=O)n(Cc4ccc(OC)cc4)ccc3nc2C)c1 | -1% | x | 9% | -16%
CCCCCCCCCCCCC/C=C/[C@@H](O)[C@@H](N)COP(=O)(O)O | -2% | 2 | -3% | -2%
COc1ccc(-c2[nH]c3ccccc3c2SCCNC(=O)c2cc3ccccc3oc2=O)cc1 | 14% | -1 | u | 11µM*[quencher]
Cc1ccc(C)c(Cn2c(=O)n(-c3ccc(Cl)cc3)c(=O)c3c4c(sc32)CCC4)c1 | -2% | x | -10% | -7%
CCn1c(C)c(C(C)=O)c(N2CCN(c3ccc(OC)cc3)CC2)nc1=S | u | -13 | 28µM* | -28%
O=C(/C(=C/O)N=Nc1ccccc1)c1ccco1 | 6% | 3 | 20µM* | -13%
O=c1[nH][nH]c2c(N=Cc3ccccc3O)ccc(F)c12 | 7.9µM* | -34* | 3.5µM* | 3.5µM*[quencher]
O=C(N/N=C/C(Cl)=C/c1ccc([N+](=O)[O-])cc1)C(=O)Nc1ccccc1C(=O)O | -7% | 9 | 3.2µM* | u
Oc1[nH]c2ccccc2c1N=Nc1nc2ccccc2s1 | 7% | 6 | 2µM* | u
Cc1nc(NCCC(C)C)c2nnn(Cc3ccccc3)c2n1 | x | 0 | x | x
COc1ccccc1-c1cc(=O)c2cccc(OC)c2o1 | -15% | 0 | u | -23%
Cn1c(=O)c(-c2cccs2)nc2cnc(N3CCNCC3)nc21 | x | 1 | x | x
O=C(c1ccccc1F)N1CCN(c2ccc([N+](=O)[O-])c(NCC3CCCO3)c2)CC1 (configuration not stated) | 12% | 1 | u | -12%
Cc1cc2c(cc1C)N(C(=O)CSc1nncn1C)C(C)(C)c1ssc(=S)c1-2 | 4% | 4 | 20µM* | -22%
COc1ccc(OCc2nnc(NC(=O)Nc3ccc(F)cc3)s2)cc1 | 10µM* | -1 | 6% | -10%
